For 5 compounds, composite z-score and z-score results are on record in PubChem BioAssay.

Experiment [1] in a line: small molecules captured by biotinylated probe aFSTL3 – biochemical, small-molecule microarray, fluorescence 635/667, stem cell growth factor project, primary screen (AID 1064).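 Note: measures binding of the biotinylated anti-FSTL3 antibody to printed compounds.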 The note with it: higher = more signal.
Experiment [2] can be described thus: binders from COS7 lysate, DM2A8 probe, primary screen, torsin A project, cell lysate, small-molecule microarray, fluorescence 635/667 (AID 1065). Particulars: higher = more signal, COS7 lysate expressing mutant human TOR1A.
The nature of experiment [3]: small molecules captured by biotinylated probe aFGF2 – biochemical, small-molecule microarray, fluorescence 635/667, stem cell growth factor project, primary screen (AID 1067).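 Note: measures binding of biotinylated aFGF2 protein to printed compounds on slides; z-score merges feature fluorescence and signal-to-noise across triplicate slides.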 Particulars: higher = more signal.
Experiment [4] in a line: small molecules captured by biotinylated probe aFGF10 – biochemical, small-molecule microarray, fluorescence 635/667, stem cell growth factor project, primary screen (AID 1071).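 Note: score merges 667 nm spot intensity and signal to noise from triplicate slides.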 The note with it: higher = more signal.
The target of experiment [5] is Neurogenic locus notch homolog protein 2 (Homo sapiens) (UniProt Q04721). Briefly: small molecules binding Notch2 protein – biochemical, small-molecule microarray, 635 nm fluorescence, stem cell growth factors, primary screen (AID 1073). Particulars: higher = more signal.
The target in experiment [6] is Pro-neuregulin-1, membrane-bound isoform (Homo sapiens) (UniProt Q02297). The experiment in a line: small molecules binding neuregulin-1 protein – biochemical, small-molecule microarray, fluorescence 635/667, psychiatric disease protein project, primary screen (AID 1075).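 Note: score combines 667 nm spot fluorescence with signal to noise.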 Particulars: NRG1 binding, 635 nm fluorescence, higher = more signal.
Experiment [7] has as its system Neuregulin-1 EGF-like domain. The experiment in a line: small molecules binding NRG1 EGF domain – biochemical, small-molecule microarray, 635 nm fluorescence, primary screen (AID 1081).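 Note: binding of the protein to compounds printed on small-molecule microarray slides.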 The note with it: higher = more signal.
A short description of experiment [8]: FRG1 expression reporter modulators in myotubes – cell-based, C2C12 myotubes, firefly/Renilla luciferase, luminescence, FRG1 inhibition for FSHD, primary screen (AID 1084). The note with it: FRG1 promoter luciferase, higher = more signal, called active from +8 up or from −8 down.
Experiment [9] in a line: small molecules captured by biotinylated probe aFST – biochemical, small-molecule microarray, fluorescence 635/667, stem cell growth factor project, primary screen (AID 1086).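 Note: score merges 667 nm fluorescence with signal-to-noise of each printed compound spot.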 The note with it: higher = more signal.
Experiment [10] is described as follows: binders of probe aHhip on microarray, primary screen, stem cell growth factor project, biochemical, small-molecule microarray, fluorescence 635/667 (AID 1087).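 Note: score merges spot fluorescence at 667nm with spot signal to noise ratio.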 The note with it: higher = more signal.
For experiment [11], the system named is PRMT1 (protein arginine N-methyltransferase 1). The experiment in a line: small molecules binding arginine methyltransferase PRMT1 – biochemical, small-molecule microarray, 635 nm fluorescence, primary screen (AID 1088).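 Note: binding of Prmt1 protein to compounds spotted on small-molecule microarray slides.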 Particulars: higher = more signal.
Experiment [12] is described as follows: growth effects on S. cerevisiae YJM789 – YJM789 clinical isolate, OD600, 24 h, basal, primary screen (AID 1089).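 Note: growth of clinical yeast isolate S. cerevisiae YJM 789 seeded 1000 cells per well; test concentration not given here.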 Particulars: higher = more signal, called active from +8 up or from −8 down.
Experiment [13] is described as follows: S. pombe growth modifiers, basal conditions – strain 972, OD600, 24 h, no modulator, primary screen (AID 1090).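 Note: basal condition with compound alone and no growth modifier present; test concentration not given here.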 The note with it: S. pombe 972 growth, higher = more signal, called active from +8 up or from −8 down.
Experiment [14] is described as follows: budding yeast growth modifiers under rapamycin – strain BY4716, OD600, 96 h, primary screen (AID 1091). Note: test concentration not given here. The note with it: S. cerevisiae BY4716 + rapamycin, higher = more signal, called active from +8 up or from −8 down.
Experiment [15] deals with Torsin-1A-interacting protein 2 (Homo sapiens) (UniProt Q8NFQ8). Briefly: small molecules binding lysate-expressed LULL1 – cell lysate, human LULL1 lysate, 635/667 nm fluorescence, primary screen (AID 1092).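 Note: probe is lysate of COS7 cells overexpressing human LULL1; score merges per-feature 667 nm fluorescence with signal-to-noise.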 The note with it: small-molecule microarray, hLULL1 lysate binding, 635 nm fluorescence; higher = more signal.
Experiment [16] in a line: optical density change of DRC41 E. coli – strain DRC41, OD650, 24 h, E. coli filamentation project, primary screen (AID 1093).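 Note: MC1000 strain lacking acrAB efflux and sulA so SOS filamentation is blocked; test concentration not given here.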 Particulars: E. coli DRC41 growth, higher = more signal, called active from +8 up or from −8 down.
Experiment [17] in a line: probe aLefty2 binding to arrayed compounds – biochemical, biotinylated probe, 635/667 nm fluorescence, primary screen (AID 1094).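 Note: score merges spot fluorescence near 667 nm with spot signal-to-noise ratio.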 Particulars: small-molecule microarray, higher = more signal.
The test system of experiment [18] is Noggin (protein binding on small-molecule microarray). The experiment in a line: small molecules binding Noggin protein – biochemical, 635/667 nm fluorescence, primary screen (AID 1095).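 Note: score merges 667 nm feature fluorescence with signal to noise over triplicate slides.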 The note with it: 635 nm fluorescence, higher = more signal.
For experiment [19], the target named is Neurogenic locus notch homolog protein 3 (Homo sapiens) (UniProt Q9UM47). The experiment in a line: small molecules binding NOTCH3 protein – biochemical, 635/667 nm fluorescence, primary screen (AID 1096). Particulars: small-molecule microarray, 635 nm fluorescence, higher = more signal.
Experiment [20] can be described thus: probe aEGFR binding to arrayed compounds – biochemical, biotinylated probe, 635/667 nm fluorescence, primary screen (AID 1097).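 Note: probe is a biotinylated anti-EGFR antibody binding compounds printed on slides; score combines fluorescence near 667 nm and signal to noise of each spot.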 Particulars: small-molecule microarray, higher = more signal.

Calls of active or inactive are those of the source.

Sequence of Torsin-1A-interacting protein 2 (Homo sapiens) (Q8NFQ8 whole entry, looked up): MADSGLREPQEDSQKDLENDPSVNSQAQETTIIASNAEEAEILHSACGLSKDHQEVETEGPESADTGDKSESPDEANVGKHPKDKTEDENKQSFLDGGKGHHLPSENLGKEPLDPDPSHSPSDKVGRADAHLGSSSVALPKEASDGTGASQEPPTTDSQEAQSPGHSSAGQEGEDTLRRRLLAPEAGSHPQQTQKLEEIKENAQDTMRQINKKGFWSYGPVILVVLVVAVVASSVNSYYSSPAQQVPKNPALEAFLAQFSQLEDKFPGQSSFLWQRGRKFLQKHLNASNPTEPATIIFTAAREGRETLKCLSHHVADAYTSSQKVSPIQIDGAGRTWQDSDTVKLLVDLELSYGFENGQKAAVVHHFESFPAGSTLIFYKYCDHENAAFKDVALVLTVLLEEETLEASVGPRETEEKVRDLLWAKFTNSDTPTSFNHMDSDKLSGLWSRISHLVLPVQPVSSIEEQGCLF
Sequence of Neurogenic locus notch homolog protein 2 (Homo sapiens) (Q04721 whole entry, looked up, canonical isoform): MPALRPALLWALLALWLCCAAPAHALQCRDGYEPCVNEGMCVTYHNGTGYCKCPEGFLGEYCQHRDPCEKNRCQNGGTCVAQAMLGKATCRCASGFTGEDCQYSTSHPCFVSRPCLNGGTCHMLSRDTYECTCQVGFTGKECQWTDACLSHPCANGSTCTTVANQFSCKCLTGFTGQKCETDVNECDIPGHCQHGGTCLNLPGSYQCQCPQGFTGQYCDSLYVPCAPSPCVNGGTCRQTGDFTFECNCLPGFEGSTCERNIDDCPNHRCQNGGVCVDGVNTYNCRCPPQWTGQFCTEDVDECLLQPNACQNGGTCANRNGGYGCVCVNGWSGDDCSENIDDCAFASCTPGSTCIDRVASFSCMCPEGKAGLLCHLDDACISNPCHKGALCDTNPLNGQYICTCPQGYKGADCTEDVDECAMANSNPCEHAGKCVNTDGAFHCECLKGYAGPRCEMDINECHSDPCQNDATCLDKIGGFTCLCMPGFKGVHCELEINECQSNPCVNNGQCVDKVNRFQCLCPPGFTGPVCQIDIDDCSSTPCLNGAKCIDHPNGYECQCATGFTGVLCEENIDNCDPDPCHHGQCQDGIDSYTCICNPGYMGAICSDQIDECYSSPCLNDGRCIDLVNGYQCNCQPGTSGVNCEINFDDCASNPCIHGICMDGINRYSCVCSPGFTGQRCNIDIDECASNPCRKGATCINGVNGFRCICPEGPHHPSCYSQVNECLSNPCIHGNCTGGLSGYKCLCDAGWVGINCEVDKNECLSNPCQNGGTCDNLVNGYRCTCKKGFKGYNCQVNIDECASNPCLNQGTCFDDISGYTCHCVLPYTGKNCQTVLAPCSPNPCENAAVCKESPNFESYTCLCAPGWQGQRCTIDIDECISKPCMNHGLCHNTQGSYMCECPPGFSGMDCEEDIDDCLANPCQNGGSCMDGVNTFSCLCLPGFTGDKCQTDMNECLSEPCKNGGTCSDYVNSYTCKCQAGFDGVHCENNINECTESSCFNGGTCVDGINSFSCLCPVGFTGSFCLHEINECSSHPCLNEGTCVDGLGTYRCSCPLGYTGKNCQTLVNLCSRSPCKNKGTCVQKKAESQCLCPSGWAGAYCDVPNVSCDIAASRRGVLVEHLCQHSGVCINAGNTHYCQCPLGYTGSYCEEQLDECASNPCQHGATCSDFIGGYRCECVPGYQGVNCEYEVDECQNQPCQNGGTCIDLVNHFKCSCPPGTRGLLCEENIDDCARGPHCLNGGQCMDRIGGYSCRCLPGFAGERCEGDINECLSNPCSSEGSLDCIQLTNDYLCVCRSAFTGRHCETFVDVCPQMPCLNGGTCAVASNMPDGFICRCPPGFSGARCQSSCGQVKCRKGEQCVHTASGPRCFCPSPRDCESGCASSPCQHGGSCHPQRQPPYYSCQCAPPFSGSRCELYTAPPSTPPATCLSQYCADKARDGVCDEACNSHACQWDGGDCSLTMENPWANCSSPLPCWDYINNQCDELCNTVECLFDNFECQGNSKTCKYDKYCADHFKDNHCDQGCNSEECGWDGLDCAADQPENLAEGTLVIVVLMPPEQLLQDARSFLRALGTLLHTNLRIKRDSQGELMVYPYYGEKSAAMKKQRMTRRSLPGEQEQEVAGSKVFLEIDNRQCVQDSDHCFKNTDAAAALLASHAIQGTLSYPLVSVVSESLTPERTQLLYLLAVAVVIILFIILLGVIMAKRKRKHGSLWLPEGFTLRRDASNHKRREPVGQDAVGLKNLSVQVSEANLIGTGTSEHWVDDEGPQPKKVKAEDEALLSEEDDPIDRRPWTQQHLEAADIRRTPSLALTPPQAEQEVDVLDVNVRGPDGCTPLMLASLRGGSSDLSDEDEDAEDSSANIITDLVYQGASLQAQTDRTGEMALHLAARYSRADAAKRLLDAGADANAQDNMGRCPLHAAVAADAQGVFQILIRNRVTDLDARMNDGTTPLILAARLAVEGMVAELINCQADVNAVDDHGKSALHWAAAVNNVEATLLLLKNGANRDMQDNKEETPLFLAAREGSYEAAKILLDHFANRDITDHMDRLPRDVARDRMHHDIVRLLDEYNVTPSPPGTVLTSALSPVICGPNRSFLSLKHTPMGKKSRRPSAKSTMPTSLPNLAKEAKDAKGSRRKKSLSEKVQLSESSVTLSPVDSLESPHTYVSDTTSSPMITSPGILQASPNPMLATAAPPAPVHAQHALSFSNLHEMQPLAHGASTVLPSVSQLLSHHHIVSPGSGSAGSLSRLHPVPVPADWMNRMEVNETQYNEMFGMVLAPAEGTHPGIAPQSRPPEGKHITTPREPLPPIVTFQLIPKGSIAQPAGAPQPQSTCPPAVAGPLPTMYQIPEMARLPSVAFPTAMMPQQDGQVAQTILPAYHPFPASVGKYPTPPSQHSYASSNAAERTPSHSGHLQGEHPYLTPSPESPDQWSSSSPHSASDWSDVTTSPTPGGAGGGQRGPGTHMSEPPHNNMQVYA
Sequence of Pro-neuregulin-1, membrane-bound isoform (Homo sapiens) (Q02297 whole entry, looked up, the tested form may be a part, canonical isoform): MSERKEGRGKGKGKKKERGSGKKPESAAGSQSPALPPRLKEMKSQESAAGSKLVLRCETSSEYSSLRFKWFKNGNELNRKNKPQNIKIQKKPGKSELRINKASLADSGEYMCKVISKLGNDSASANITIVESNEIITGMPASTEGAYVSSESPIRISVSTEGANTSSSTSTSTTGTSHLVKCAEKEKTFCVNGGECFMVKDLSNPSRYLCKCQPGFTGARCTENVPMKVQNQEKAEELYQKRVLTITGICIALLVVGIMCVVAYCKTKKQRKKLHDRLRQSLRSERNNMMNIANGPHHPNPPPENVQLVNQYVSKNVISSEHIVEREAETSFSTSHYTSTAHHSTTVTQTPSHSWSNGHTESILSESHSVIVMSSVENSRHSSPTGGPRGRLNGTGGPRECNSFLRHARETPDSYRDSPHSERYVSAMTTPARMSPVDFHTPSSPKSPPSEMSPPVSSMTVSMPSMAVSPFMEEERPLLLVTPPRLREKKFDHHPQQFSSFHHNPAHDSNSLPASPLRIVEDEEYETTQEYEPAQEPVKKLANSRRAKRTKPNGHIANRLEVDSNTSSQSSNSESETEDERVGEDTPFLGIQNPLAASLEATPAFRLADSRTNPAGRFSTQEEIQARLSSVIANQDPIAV

Take `C=CCOC(=O)[C@@H]1[C@H]2C(=O)O[C@H](c3ccccc3)[C@H](c3ccccc3)N2[C@H](c2ccc(OCCOC(=O)[C@@H]3C[C@@H]4C(=O)NCC(=O)N4[C@@H]3c3cccc(OCCO)c3)cc2)[C@@]12C(=O)Nc1ccc(I)cc12`: the composite z-score in [1] is -0.112; in experiment [2] it was 0.948; in [3] it was -0.119; in experiment [4] it was 0.818; in [5], 1.18; in [6], 1.29. In addition, the composite z-score in experiment [7] was 1.35; in experiment [9], 0.272; in experiment [10], -0.0391; in experiment [11] it was 1.53; in experiment [15] it was 2.53; in experiment [17], -0.0654. For the same compound, the composite z-score in [18] was determined as 1.14; in experiment [19], 1.1; in [20], 0.0618. Moreover, the z-score in experiment [8] is 0.536 (inactive); in [12], 0.895 (inactive); in [13] it was 1.01 (inactive); in experiment [14] it was 2.19 (inactive); in experiment [16], -0.637 (inactive).
In the case of `C=C(CCCC)/C(=C/C[C@H](OC(C)=O)c1ccc(CO)o1)c1cnc2ccccc2c1`, the composite z-score in experiment [1] was -0.472; in experiment [2], 0.773; in [3], -0.0749; in [4], 1.14; in experiment [5], 1.1; in experiment [6], 0.963. For the same compound, the composite z-score was 1.26 in experiment [7]; 0.13 in experiment [9]; 0.0505 in experiment [10]; 1.43 in experiment [11]; 1.46 in experiment [15]; -0.0998 in experiment [17]. Also, the composite z-score in experiment [18] came to 1.12; in [19], 1.07; in [20], 0.0324. Moreover, the z-score is 0.13 (inactive) in experiment [8]; -0.237 (inactive) in experiment [12]; -0.923 (inactive) in [13]; 1.37 (inactive) in experiment [14]; 0.111 (inactive) in experiment [16].
Take `CCOC(=O)C1=CCC(c2ccc(C#N)cc2)N(S(=O)(=O)c2ccc(C)cc2)C1` (stereo not given): the composite z-score was 0.657 in [1]; 0.359 in [2]; 0.165 in experiment [3]; 0.446 in [4]; 1.67 in experiment [5]; 1.32 in experiment [6]. In addition, the composite z-score was found to be 1.27 in experiment [7]; 1.27 in [9]; 0.11 in experiment [10]; 1.11 in [11]; 2.64 in experiment [15]; 0.276 in experiment [17]. For the same compound, the composite z-score in [18] is -0.184; in [19] it was 1.09; in [20], -0.0297. For the same compound, the z-score in experiment [8] is -3.85 (inactive); in experiment [12], -0.0764 (inactive); in experiment [13] it was 0.0767 (inactive); in experiment [14] it was 2.91 (inactive); in [16] it was 0.394 (inactive).
Turning to `COC(=O)[C@@]1(Cc2ccccc2)N=C(c2ccc(OCCCO)cc2)O[C@H]1c1ccccc1N=[N+]=[N-]`, the composite z-score in experiment [1] is 0.454; in experiment [2], 2.86; in [3], -0.0667; in experiment [4] it was 0.123; in experiment [5] it was 0.784; in experiment [6], 0.657. Also, the composite z-score in [7] is 1.33; in experiment [9] it was 0.0183; in [10] it was -0.201; in experiment [11], 1.49; in experiment [15] it was 1.35; in experiment [17], 0.0484. Also, the values for the composite z-score in experiment [18], in experiment [19] and in [20] were 0.884, 0.802 and -0.0953, respectively. The z-score in [8] was 3.69 (inactive); in experiment [12], 0.288 (inactive); in [13], -2.2 (inactive); in experiment [14] it was 5.8 (inactive); in experiment [16], 0.319 (inactive).
Turning to `CCCN1C(=O)[C@]2(COC(c3ccc(OCCCO)cc3)=N2)Cc2ccccc21`, the composite z-score amounted to 0.955 in experiment [1]; 0.325 in experiment [2]; 0.0092 in experiment [3]; 0.251 in experiment [4]; 0.419 in experiment [5]; 1.41 in experiment [6]. The composite z-score came to 1.18 in [7]; 0.486 in experiment [9]; 0.0044 in experiment [10]; 1.18 in [11]; 2.88 in experiment [15]; 0.303 in experiment [17]. Moreover, the composite z-score is 0.134 in experiment [18], 0.112 in [19] and -0.0774 in experiment [20]. Also, the z-score is -0.0593 (inactive) in experiment [8]; -0.102 (inactive) in experiment [12]; -2.37 (inactive) in experiment [13]; -1.35 (inactive) in experiment [14]; 0.525 (inactive) in [16].
